# PubChem BioAssay AID2570 (National Center for Advancing Translational Sciences (NCATS), 2010)
# Results filed as inconclusive are left out. A number with no mark means an inactive call. Calls follow the shape of the dose curve; as a rule, active = well fitted curve in the direction sought with a large enough effect; inconclusive = small, poorly fitted or top-dose-only effect, or another doubt; inactive = no such curve, though single readings can be large or run the other way.
# Biological target: Vasopressin V1b receptor (Homo sapiens) (UniProt P47901)
# Sequence (P47901 whole entry, looked up): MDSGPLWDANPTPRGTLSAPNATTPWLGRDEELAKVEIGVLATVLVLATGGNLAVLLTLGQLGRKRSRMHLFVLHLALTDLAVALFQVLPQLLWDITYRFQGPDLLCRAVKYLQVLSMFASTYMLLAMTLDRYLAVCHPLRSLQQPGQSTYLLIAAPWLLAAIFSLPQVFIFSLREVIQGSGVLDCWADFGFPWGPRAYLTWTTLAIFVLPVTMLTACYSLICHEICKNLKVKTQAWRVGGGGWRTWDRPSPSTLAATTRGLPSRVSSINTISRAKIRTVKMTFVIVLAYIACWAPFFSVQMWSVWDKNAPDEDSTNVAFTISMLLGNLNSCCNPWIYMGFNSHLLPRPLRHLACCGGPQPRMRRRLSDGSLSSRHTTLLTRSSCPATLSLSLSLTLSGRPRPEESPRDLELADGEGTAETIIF
# Assay: Counterscreen Concentration-Response Assay for Antagonists of the Neuropeptide S Receptor: Vasopressin Receptor Calcium Signal Transduction
# Conditions: CHO-AVPR1B, vasopressin-stimulated calcium fluorescence, FDSS
# Source text: NIH Chemical Genomics Center [NCGC] NIH Molecular Libraries Probe Production centers Network [MLPCN] MLPCN Grant: X01-DA026210-01 Assay Submitter (PI): Heilig, Markus Alexander NCGC Assay Overview: Neuropeptide S receptor (NPSR), previously known as GPR154, is a recently de-orphanized G protein coupled receptor. Its endogenous ligand is the 20 amino acids peptide Neuropeptide S (NPS). […] NPS and its receptor are found in various tissues. Specifically they are highly expressed in brain areas that have been implicated in modulation of arousal, stress and anxiety. Central administration of NPS in mice produces an unusual profile of activity by inducing wakefulness and arousal, while at the same time suppressing anxiety. Therefore, NPSR may represent a novel drug target for the treatment of sleep and anxiety disorders. To identify NPSR antagonists, we developed a cell-based assay with transfected NPS receptor. NPS can stimulate the production of cAMP as well as release intracellular calcium in Chinese hamster ovary cells stably expressing NPS receptor. This change in intracellular calcium can be detected using a calcium indicator dye on a calcium imaging plate reader system (FDSS). To validate the specific action of compounds on the NPS receptor, a counterscreen was developed that tests compounds' antagonism of AVPR1B vasopressin receptor stimulation by vasopressin. […] shares 27% identity with the NPS receptor.
# NCGC Assay Protocol Summary: A Chinese hamster ovary (CHO) cell line stably expressing human vasopressin receptor (AVPR1B) was maintained in F-12 Kaighn's media (Invitrogen, Carlsbad, CA, 21127) supplemented with 10 % FBS, 100 units/ml penicillin, 100 ug/ml streptomycin and 250 ug/ml geneticin at 37C, 5% CO2 in a humidified atmosphere. Before the assay, aliquots of cells were frozen and stored at -135C. The assay was performed on a FDSS-7000 kinetic plate reader in 1536-well format. The maximums of kinetic fluorescence responses were converted into text files using the instrument's software data export utility. Data for antagonist response were normalized to the controls for basal activity (DMSO only) and 100% inhibition (no signal). AC50 values were determined from concentration-response data modeled with the standard Hill equation. CHO-V1B 1536-well FDSS assay protocol: (1) Frozen CHO-V1B cells were thaw, washed once with fresh media and resuspended in F-12 Kaighn's media supplemented with 10 % FBS, 100 units/ml penicillin and 100 ug/ml streptomycin. Cells were plated at 3 ul/well (1200 cells) to black, clear-bottom, tissue-culture treated 1536-well plates, and then cultured at 37C, 5 % CO2 for 16 to 30 hours. (2) Add 3 ul of calcium dye (from High Performance PBX Calcium Assay Kit, BD Biosciences). The calcium dye was prepared according to the manufactory's instruction. (3) Incubation at 37C, 5 % CO2 for 60 min. (4) Add 23 nl/well of compound in DMSO solution. The final titration for each compound was between 0.6 nM and 46 uM. (5) Load plates to FDSS-7000. The following steps were performed on FDSS-7000. (6) Record fluorescent background (Ex 480 nm, Em 520-560 nm) for 10 s. (7) Add 2 ul of stimulation reagent (1X HBSS buffer, 0.1% BSA, 60 nM vasopressin). Record antagonist response (Ex 480 nm, Em 520-560 nm) for 180 s. Keywords: MLSMR, MLPCN, NIH Roadmap, qHTS, NCGC, NPS, Neuropeptide S Antagonists
row,SMILES,max response
1,COc1ccc(C2c3c(N)nc(Cc4ccccc4)nc3Oc3ccc4ccccc4c32)cc1OC (stereo not given),-15.7%
2,Cc1c(P(=S)(c2ccccc2)c2ccccc2)c2ccccc2n1C(=O)Cc1ccccc1,5.72%
3,COc1ccc(C2c3c(N)nc(CCc4ccccc4)nc3Oc3ccc4ccccc4c32)cc1OC (stereo not given),-20.6%
4,COc1ccc(C2c3c(ncn(CCN4CCOCC4)c3=N)Oc3ccc4ccccc4c32)cc1 (stereo not given),-23.1%
5,COc1cccc(C2c3c(ncn(-c4cccc(C)c4)c3=N)Oc3ccc4ccccc4c32)c1 (stereo not given),-55.3%
6,COc1cccc(C2c3c(ncn(-c4cccc(Cl)c4)c3=N)Oc3ccc4ccccc4c32)c1 (stereo not given),-5.71%
7,COc1ccc(C2c3c(n(CCc4ccccc4)cnc3=N)Oc3ccc4ccccc4c32)cc1OC (stereo not given),-53.4%
8,N#CC1=C(NC=NCc2ccccc2)Oc2ccc3ccccc3c2C1c1ccccc1 (stereo not given),-19%
9,COc1cccc(C2c3c(ncn(-c4ccc(C#N)cc4)c3=N)Oc3ccc4ccccc4c32)c1 (stereo not given),-46.5%
10,COc1cccc(C2c3c(ncn(-c4ccccc4C)c3=N)Oc3ccc4ccccc4c32)c1 (stereo not given),-2.54%
11,COc1cccc(C2c3c(ncn(-c4ccc(C)cc4)c3=N)Oc3ccc4ccccc4c32)c1 (stereo not given),-0.274%
12,COc1cccc(C2c3c(ncn(-c4ccc5c(c4)OCO5)c3=N)Oc3ccc4ccccc4c32)c1 (stereo not given),-20.7%
13,COc1cccc(C2c3c(ncn(-c4cccc(C#N)c4)c3=N)Oc3ccc4ccccc4c32)c1 (stereo not given),-10.9%
14,CCC(C)(CCN1CCOCC1)N(Cc1cc2ccccc2n(C)c1=O)C(=O)C1CCCCC1 (stereo not given),-9.76%
15,COc1cccc(C2c3c(ncn(-c4ccccc4)c3=N)Oc3ccc4ccccc4c32)c1 (stereo not given),-8.43%
16,O=C(NCc1ccccc1)Nc1ncnc2c1C(c1ccccc1)c1c(ccc3ccccc13)O2 (stereo not given),-5.16%
17,COc1ccc(C2c3c(n(Cc4ccccc4)cnc3=N)Oc3ccc4ccccc4c32)cc1OC (stereo not given),-20.3%
18,O=C(Nc1ncnc2c1C(c1ccccc1)c1c(ccc3ccccc13)O2)c1ccccc1 (stereo not given),8.3%
19,N=c1c2c(ccn1-c1ccccc1)Oc1ccc3ccccc3c1C2c1ccccc1 (stereo not given),-28.3%
20,N=c1c2c(ccn1CCCCc1ccccc1)Oc1ccc3ccccc3c1C2c1ccccc1 (stereo not given),19.5%

row,SMILES,max response
1,COc1cccc(C2c3c(ncn(-c4cccnc4)c3=N)Oc3ccc4ccccc4c32)c1 (stereo not given),-4.29%
2,COc1ccc(C2c3c(nc(C)[nH]c3=O)Oc3ccc4ccccc4c32)cc1OC (stereo not given),-25.8%
3,COc1cccc(C2c3c(ncn(Cc4cccs4)c3=N)Oc3ccc4ccccc4c32)c1 (stereo not given),22.2%
4,COc1cccc(C2c3c(ncn(-c4cccc(F)c4)c3=N)Oc3ccc4ccccc4c32)c1 (stereo not given),-14.9%
5,COc1cccc(C2c3c(ncn(-c4ccccc4C(C)(C)C)c3=N)Oc3ccc4ccccc4c32)c1 (stereo not given),9.94%
6,COc1cccc(C2c3c(ncn(-c4ccccn4)c3=N)Oc3ccc4ccccc4c32)c1 (stereo not given),29.6%
7,COc1cccc(C2c3c(ncn(-c4ccncc4)c3=N)Oc3ccc4ccccc4c32)c1 (stereo not given),23.2%
8,COc1ccc2c(c1)Oc1ncn(CCN3CCOCC3)c(=N)c1C2c1ccc(OC)c(OC)c1 (stereo not given),-21.2%
9,COc1ccc(C2c3ccc4ccccc4c3Oc3ncn(CCN4CCOCC4)c(=N)c32)cc1OC (stereo not given),-8.9%
10,COc1ccc(-n2cnc3c(c2=N)C(c2cccc(OC)c2)c2c(ccc4ccccc24)O3)cc1 (stereo not given),-14.1%
11,COc1cccc(C2c3c(ncn(-c4cccc(Br)c4)c3=N)Oc3ccc4ccccc4c32)c1 (stereo not given),-12.3%
12,COc1cccc(C2c3c(ncn(-c4ccc(C(C)(C)C)cc4)c3=N)Oc3ccc4ccccc4c32)c1 (stereo not given),17.5%
13,COc1cccc(C2c3c(ncn(-c4ccc(NC(C)=O)cc4)c3=N)Oc3ccc4ccccc4c32)c1 (stereo not given),-34.2%
14,COc1cccc(C2C(C#N)=C(NC(=O)CCc3ccccc3)Oc3ccc4ccccc4c32)c1 (stereo not given),10.7%
15,N=c1c2c(ccn1Cc1ccccc1)Oc1ccc3ccccc3c1C2c1ccccc1 (stereo not given),18.5%
16,COc1cccc(C2c3c(ncn(-c4ccccc4)c3=N)Oc3ccc4ccccc4c32)c1OC (stereo not given),-5.77%
17,COc1ccc(C2c3c(ncn(Cc4ccccc4)c3=N)Oc3ccc4ccccc4c32)cc1OC (stereo not given),-10.2%
18,CCOc1ccc(C2c3c(ncn(-c4ccccc4)c3=N)Oc3ccc4ccccc4c32)cc1OCC (stereo not given),-23.4%
19,Cc1c(P(=S)(c2ccccc2)c2ccccc2)c2ccccc2n1CCc1ccccc1,-38.1%
20,COc1ccc(C2C3=C(N=CN(CCN4CCOCC4)C3N)Oc3ccccc32)cc1OC (stereo not given),19.6%
